The list is a sample of the results.
aSyn UTR act: Activators via SNCA 5'UTR binding, MLPCN; alpha-synuclein 5'UTR reporter, activators screen; activity score, % (tested at 7.5 µM), hits read low; 7.1% of 300,000 active; in the data active means activity score below about -60%
Starred values were filed as active, the others as inactive.

SMILES | aSyn UTR act
Nc1ccccc1C(=O)NNC1=C(C(=O)C(F)(F)F)CCC1 | -278*
CCCC(=O)c1ccc(N2CCCCCC2)c(F)c1 | -137*
Cn1c(=O)c(C(=O)Nc2ccccc2S(N)(=O)=O)c(O)c2ccccc21 | -64*
COc1cccc(NC(=O)c2ncc(Cl)c(Cl)c2Cl)c1 | -224*
CCN(CC)c1ccc(/C=N/NC(=O)Nc2nonc2N)cc1 | -78*
Cc1ccc(/C=C/c2nc3ccccc3s2)s1 | 71
CC(C)(C)C(=O)[C@H]1[C@H](c2ccccc2)[C@@]2(N=C(c3ccccc3)OC2=O)C2c3ccccc3C=NN21 (some centres not stated) | -83*
COc1cc(OC)cc(C(=O)N=c2sc3ccccc3n2C)c1 | -149*
CN(C)c1ccc(N=Nc2ccccc2C(=O)OCC(=O)N(C)C2CCCCC2)cc1 | -135*
Nc1ccc(-c2nc3ccc(C(=O)O)cc3s2)cc1 | 95
CC(=O)Nc1cccc(NC(=O)c2ccc(COc3ccccc3)cc2)c1 | -142*
COc1ccc(N2CCCC2)c(NC(=O)c2ccc([N+](=O)[O-])o2)c1 | -70*
Cc1[nH]c2ccccc2c1/C=C/c1nc2ccccc2c(=O)n1CCO | -62*
C/C(=N\NC(=O)c1cccc(N/N=C(\C)c2ccco2)c1)c1ccco1 | -81*
Cc1cc(C(=O)NC2CCC(C)CC2)c(C)o1 (configuration not stated) | -110*
O=C(Nc1ccncc1)c1ccc2c(c1)OCCO2 | -68*
COC(=O)c1ccc(N2CCN(c3ccccc3)CC2)c(N)c1 | -134*
O=[N+]([O-])c1ccccc1S(=O)(=O)c1ccccc1[N+](=O)[O-] | -62*
O=[N+]([O-])c1ccc(F)cc1OCc1nc(-c2cccs2)no1 | -177*
Cc1ccc(NC(=O)c2ccc(C(C)(C)C)cc2)cc1[N+](=O)[O-] | -159*
Cc1ccc(NC(=O)CCCC2CCCCC2)c(O)c1 | -150*
O=c1[nH]c(-c2ccccn2)cc2ccccc12 | -118*
COC(=O)c1ccc(NC(=O)c2ccc(OC(C)=O)c(OC)c2)cc1 | -148*
O=C(Nc1cccc(C(=O)Nc2ccc(Br)cc2)c1)c1ccccc1 | -111*
O=C(CNc1cccc(F)c1)N1CCc2ccccc2C1 | -195*
SMILES | aSyn UTR act
CCC(=O)c1cn(CC(=O)NCc2ccco2)c2ccccc12 | -65*
O=C(NC1CCCCCC1)C(=O)NC1CCCC1 | -67*
Cc1ccc(S(=O)(=O)N(C(=O)c2ccncc2)c2ccc(OC(=O)c3ccncc3)c3ccccc23)cc1 | -65*
O=c1cc(-c2cccc(F)c2)[nH]c2ccccc12 | 87
Oc1cccc(/C=N/Nc2cccc3cccnc23)c1 | -142*
Cc1cccc(NC(=O)c2ccc(Cl)c(S(=O)(=O)N3CCCCC3)c2)n1 | -79*
CC(=O)NCCc1nc2cc(NC(=O)c3ccc(Cl)cc3)ccc2n1C | -98*
Fc1ccc(-c2cnc(-c3cccs3)o2)cc1 | -148*
C/C(CC(=O)Nc1cc(C)ccn1)=N\NC(=O)COc1cccc(C)c1 | -110*
Nc1ccc2nc(SCC(=O)N3CCOCC3)sc2c1 | -71*
O=C(OCn1ncc(Br)c(Br)c1=O)c1ccc(F)cc1 | 64
CCOC(=O)C1CCN(S(=O)(=O)c2c(Cl)ccc3nonc23)CC1 | -309*
O=C(CSc1nnc(SCc2ccccc2Cl)s1)N/N=C/c1c[nH]c2ccccc12 | -94*
O=C(O)c1ccc(NNC(=S)Nc2cc(C(F)(F)F)ccc2Cl)cc1 | -141*
CCCN(C(=O)c1ccco1)c1nnc(-c2ccccc2C)s1 | -89*
CCOc1ccc(/C=C/C(=O)Nc2ccccc2C(F)(F)F)cc1 | -76*
O=C(Nc1ccc(F)cc1)Nc1csc2ccccc12 | -87*
Cc1cc(C(=O)Nc2cccc3cccnc23)ccc1[N+](=O)[O-] | -106*
Cc1cc(OCc2cc(C(=O)N(C)C3CCOCC3)no2)cc(C)c1Cl | -128*
COc1ccc(NC(=O)c2ccccc2)c([N+](=O)[O-])c1 | -144*
Cc1ccc2nc(-c3ccc(NC(=O)COC(=O)c4ccc(=O)[nH]c4)cc3)sc2c1 | -67*
O=[N+]([O-])c1ccc(N2CCc3ccccc3C2)nc1 | -66*
Cc1ccc(/C=N/NC(=O)Cc2ccc(Cl)cc2)c(O)c1 | 66
Cc1ccnc(NC(=O)COc2ccc3c(c2)CCC3)c1 | -90*
Cc1ccccc1-c1noc(-c2ccc(O)cc2)n1 | -226*
SMILES | aSyn UTR act
O=C(O)Cc1sc(N/N=C\c2ccccc2)nc1-c1ccccc1 | -256*
CC(=O)c1cc(C#N)c(SCc2ccccc2C#N)nc1C | -97*
O=C(Nc1nccs1)c1ccc(NC(=O)c2ccco2)cc1 | -142*
Fc1ccccc1/C=N/Nc1ncnc2nc[nH]c12 | -62*
COc1cc(OC)cc(C(=O)Nc2nc3ccccc3[nH]2)c1 | -189*
CCOC(=O)c1sc(=NC(=O)c2cccc(OC)c2)n(C)c1C | -183*
N#CC1=C(N)OC2=C(CC/C2=C\c2ccccc2)C1c1ccccc1 (configuration not stated) | -63*
C/C(=N\NC(=O)c1sccc1C)c1ccncc1 | -108*
CC(=O)c1cnc2c(-c3ccccc3)cnn2c1C | -68*
COc1ccccc1/C=C/C1(C(=O)NC2CCCC2)CC(=O)N1c1ccccc1 (configuration not stated) | -138*
CNC(C)C#Cc1ccc2c(=O)c3ccccc3oc2c1 (configuration not stated) | -244*
Cc1cc(C)nc(Nc2nc(=O)c3ccccc3s2)n1 | -134*
O=C(Oc1ccc(-c2cnc3ccccc3n2)cc1)c1cccc([N+](=O)[O-])c1 | -183*
O=C(NC1CCCCC1)N1CCc2ccccc2C1 | -85*
CCCCC(=O)Nc1ccccc1Oc1ccccc1 | -123*
Cc1ccc(-c2cc3c(N=O)c4ccccc4c-3n[nH]2)cc1 | 92
CN(C)c1ncnc2c1ncn2C1OC(CO)C(O)C1O (configuration not stated) | 108
COc1cccc(/C=N/NC(=O)c2c(C)nc3ccc(Br)cn23)c1O | 71
CCOc1ccc(C(=O)NCc2cccs2)cc1 | -105*
CCOc1ccc(/C=N/Nc2cc(C)nc(N3CCOCC3)n2)cc1 | -105*
CSc1ccccc1NC(=O)COc1ccccc1C | -107*
CN(C)C(=O)c1ccc(-c2cc(C(F)(F)F)nn2C)s1 | -152*
O=C(CSCCO)Nc1ccc(C2CCCCC2)cc1 | -127*
O=C(O)c1ccc(N/N=C/c2ccc(OC(=O)c3cccc(Cl)c3)cc2)cc1 | 76
Fc1ccc(CCNC(=S)Nc2ccc(F)cc2)cc1 | -76*
SMILES | aSyn UTR act
CCc1ccc(NC(=S)Nc2ccc3cn[nH]c3c2)cc1 | -196*
N/C(=N\c1nc2c(c(=O)[nH]1)CCC2)Nc1cccc2ccccc12 | -71*
Cc1ccccc1NC(=O)CSc1nnc(-c2ccccn2)o1 | -77*
Clc1ccc2[nH]c3c(NCCCN4CCOCC4)ncnc3c2c1 | -62*
C=CCSc1nnc2nc3[nH]c4c(C)cccc4c3nn12 | -75*
Nc1cc(-c2ccc(Br)cc2)nn1Cc1ccccc1 | -196*
